The list is not random: actives were taken first. Their share in the collection is about 19%.
DT40 TDP1 no CPT – qHTS for Inhibitors of human tyrosyl-DNA phosphodiesterase 1 (TDP1): qHTS in cells in absence of CPT; DT40 Tdp1-/- hTDP1 cells, no CPT, ATP luminescence, 48 h; Potency, µM (doses to about 46.2 µM), without a hit: at the top dose activity change, negative = growth inhibition, hits mostly inhibitors; actives 15% (n = 420,000); AID 686978, 2013; further: nearly all actives have a fitted effect of over 55% in size
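No-CPT arm: Tdp1-/-;hTDP1 DT40 cells (400/well) plus compounds, incubated ≥48 hr at 37 °C. Readout CellTiter-Glo luminescence.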
DT40 TDP1 CPT – qHTS for Inhibitors of human tyrosyl-DNA phosphodiesterase 1 (TDP1): qHTS in cells in presence of CPT. chicken DT40 Tdp1-/-;hTDP1 cells + 20 nM CPT, ATP luminescence, 48 h. actives 12% (n = 420,000). Potency, µM (doses to about 46.2 µM), without a hit: at the highest dose activity change, negative = growth inhibition, actives largely listed as inhibitors; further: nearly all actives have a fitted effect of over 55% in size
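Cell growth measured by CellTiter-Glo luminescence after a minimum 48 h, 37 C compound exposure with 20 nM CPT in Tdp1-knockout DT40 cells stably expressing hTDP1, seeded 400/well; qHTS titration format.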
HT1080 IDH1KD tx – qHTS for induction of synthetic lethality in tumor cells producing 2HG: qHTS for the HT-1080-IDH1KD cell line | HT-1080 IDH1 knockdown viability, ATP luminescence, 48 h | Potency, µM (top dose mostly 46.1 µM), for the others: at the top dose activity, negative = toxicity, usual class: cytotoxic | actives 2% (n = 360,000);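 further: 0% = DMSO wells and -100% = cell-free medium wells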
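Assay cells: HT-1080 with IDH1 knockdown, 750 per well, RPMI/5% FBS. Exposure: 48 h at 37 °C following 2 h pre-incubation. Read: CellTiter-Glo luminescence; fitted concentration-response, curve class assigned.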
HT1080-NT tox – qHTS for induction of synthetic lethality in tumor cells producing 2HG: qHTS for the HT-1080-NT fibrosarcoma cell line; Potency, µM (series often up to 46.1 µM), for inactives: at the highest dose activity, negative = less viability, usual class: cytotoxic; actives 1.6% (n = 360,000); HT-1080-NT fibrosarcoma viability, CellTiter-Glo ATP luminescence, 48 h; AID 686970, 2013;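 further: NT is the 2HG producing partner of a matched IDH1 knockdown line; 0% = DMSO-treated cells and -100% = media-only wells without cells; nearly all actives have a fitted effect of over 55% in size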
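Toxicity toward the 2HG-producing NT line was scored as %Activity, normalised to DMSO and no-cell wells, from CellTiter-Glo luminescence after 48 hours' treatment.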
KB-3-1 tox – qHTS assay for MDR1-selective chemotherapeutics: Primary screen using the parental adenocarcinoma cell KB-3-1; AID 1347075, 2019; actives 1.4% (n = 400,000); Potency, µM (top dose mostly 46.1 µM), hits mostly cytotoxic; KB-3-1 viability, CellTiter-Glo ATP luminescence, 72 h; further: nearly all actives have a fitted effect of over 60% in size
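Cytotoxicity measured as CellTiter-Glo luminescence after 72 h at 37 C. Compound titrations were pinned onto drug-naive KB-3-1 parental adenocarcinoma cells grown in DMEM with 10% FBS, and normalized data fitted to concentration-response curves.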
KB-V1 MDR tox – qHTS assay for MDR1-selective chemotherapeutics: Primary screen using the drug-selected MDR subline cells KB-V1. KB-V1 MDR cells viability, CellTiter-Glo, 72 h. Potency, µM (titrated, usually from 46.1 µM), most hits filed as cytotoxic. actives 3.4% (n = 400,000); further: nearly all actives have a fitted effect of over 60% in size
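KB-V1 cells (P-gp-expressing MDR subline of KB-3-1) in phenol-red-free DMEM with 10% FBS were exposed to library compounds over a concentration series for 72 h at 37 degrees C. Viability read by CellTiter-Glo luminescence; concentration-effect curves fitted after normalization.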
The depositor's hits bear a star; [ ] = remark or other dose. The call rests on the fitted dose curve; in most records, active means well fitted curve in the direction sought with a large enough effect; inconclusive means small, poorly fitted or top-dose-only effect, or another doubt; inactive means no such curve, though single readings can be large; an effect the other way counts as inactive or inconclusive. Unless noted, on the % scale 0 is the no-effect control and ±100 the full control effect; potency means the concentration at half of the fitted maximal effect.

`Cc1ccccc1Cn1c(=O)n(Cc2ccc3c(c2)OCO3)c(=O)c2oc3ccccc3c21` gave DT40 TDP1 no CPT -1% and DT40 TDP1 CPT 3%.
CN(c1ccccc1)S(=O)(=O)c1cc(C(=O)OCC(N)=O)ccc1Cl was read as DT40 TDP1 no CPT inconclusive, DT40 TDP1 CPT -4%, HT1080 IDH1KD tx 15%, HT1080-NT tox 16%, KB-3-1 tox inactive and KB-V1 MDR tox inactive.
`Cc1cc(NC(=O)CSc2nc3cc(Cl)ccc3o2)no1` gave DT40 TDP1 no CPT 2.6µM*, DT40 TDP1 CPT 4.6µM*, HT1080 IDH1KD tx -15%, HT1080-NT tox -2%, KB-3-1 tox inconclusive and KB-V1 MDR tox inactive.
`COc1ccccc1OCC(=O)NNC(=O)C1CCN(c2ncnc3sc(C)c(C)c23)CC1` gave DT40 TDP1 no CPT 13µM*, DT40 TDP1 CPT inconclusive, HT1080 IDH1KD tx -19%, HT1080-NT tox -15%, KB-3-1 tox inactive and KB-V1 MDR tox inactive.
N#Cc1ccc(Nc2nc(-c3ccccc3)c(C(=O)c3ccccc3)s2)cc1 was read as DT40 TDP1 no CPT 23µM*, DT40 TDP1 CPT 18µM*, HT1080 IDH1KD tx inconclusive, HT1080-NT tox inconclusive, KB-3-1 tox inconclusive and KB-V1 MDR tox inconclusive.
For O=C(NC(=S)NN1CCCCC1c1cccnc1)c1ccc(Cl)cc1Cl (stereo not given) the results were DT40 TDP1 no CPT 26µM*, DT40 TDP1 CPT inconclusive, HT1080 IDH1KD tx -10%, HT1080-NT tox inconclusive, KB-3-1 tox inconclusive and KB-V1 MDR tox inactive.
Screening C=C1C[C@H](OC(=O)C(C)(O)CCl)C2C(=C)C(=O)O[C@@H]2C2C1C[C@H](O)[C@]2(O)CCl (stereo not given in full) returned DT40 TDP1 no CPT 0.82µM* and DT40 TDP1 CPT 1.5µM*.
CCc1ccc(NC(=O)CSC2=Nc3ccccc3C3=NC(CCC(=O)NCc4ccccc4)C(=O)N23)cc1 (stereo not given) was read as DT40 TDP1 no CPT 23µM*, DT40 TDP1 CPT inconclusive, KB-3-1 tox inactive and KB-V1 MDR tox inactive.
For O=C1CN(C(=O)COC(=O)c2ccccc2O)c2ccccc2N1 the results were DT40 TDP1 no CPT -9%, DT40 TDP1 CPT 3%, HT1080 IDH1KD tx 18%, HT1080-NT tox inconclusive, KB-3-1 tox inactive and KB-V1 MDR tox inactive.
Screening O=C(NCCCCCCNC(=O)c1ccccc1O)c1ccccc1O returned DT40 TDP1 no CPT 21µM*, DT40 TDP1 CPT inconclusive, HT1080 IDH1KD tx -19%, HT1080-NT tox 0%, KB-3-1 tox inconclusive and KB-V1 MDR tox inconclusive.
For O=C(NC(=S)Nc1ccccc1N1CCOCC1)c1ccc(-c2cccc(Cl)c2)o1 the results were DT40 TDP1 no CPT inconclusive, DT40 TDP1 CPT inconclusive, HT1080 IDH1KD tx 9%, HT1080-NT tox 17%, KB-3-1 tox inactive and KB-V1 MDR tox inactive.
`NNc1nc(NCc2ccccc2)nc(N2CCOCC2)n1` gave DT40 TDP1 no CPT inconclusive, DT40 TDP1 CPT -7%, HT1080 IDH1KD tx 0%[9.24 µM], HT1080-NT tox -17%, KB-3-1 tox inactive and KB-V1 MDR tox inconclusive.
